PfHsp40 yeast: restores yeast growth despite PfHsp40 toxicity | growth rescue, % at 12.5 µM | S. cerevisiae expressing PfHsp40, growth rescue, ATP luminescence | AID 504582 | 340,000 compounds, 0.68% hits; in the data active = growth rescue above about 28%, passing the limit was not always enough;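 also: yeast W303a lacking pdr1 and pdr3 grown in galactose medium; growth measured after three days at 30 °C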
CCHF vOTU inh: blocks the CCHF virus ovarian tumor domain protease | CCHFV vOTU protease, Pep-AMC fluorescence | inhibition, % at 11.5 µM | 370,000 compounds, 0.55% hits | AID 651958; in the data active = inhibition above about 30%
RN4220 kill: kills Staphylococcus aureus RN4220. inhibition, % (test concentration not listed). 330,000 compounds, 0.33% hits. S. aureus RN4220 growth, OD600, 16 h; in the data active = inhibition above about 85%
PrP UTR inh: suppresses PrP 5' UTR mRNA reporter expression. cell-based PrP 5' UTR mRNA reporter, plate reader. inhibition, % (test concentration not listed). 340,000 compounds, 0.35% hits; in the data active = inhibition above about 52%
PrPC surface inh: cell surface PrPC inhibition, primary TR-FRET screen | 370,000 compounds, 0.43% hits | P04156 | TR-FRET read-out | inhibition, % at 13.8 µM; in the data active = inhibition above about 24%
Sa ugtP lethal: growth inhibition of S. aureus ugtP deletion strain; S. aureus RN4220 ugtP deletion, OD600 growth, 16 h; 330,000 compounds, 0.54% hits; AID 1259309; growth inhibition, % (test concentration not listed); in the data active = growth inhibition above about 68%
Of the large screens only hits and unclear results are named; the others gave an inactive call. Compounds with a hit are over-represented: about 2.1% of the library has one in this group of screens.

O=S(=O)(O)c1cccc2c(N=Nc3ccc(O)c4ncccc34)cccc12	PfHsp40 yeast 94 (no result: CCHF vOTU inh, PrPC surface inh)
COC(=O)C1=C(C(=O)OC)C2N(C)c3ccc(OC)cc3[C@@]23CC(C(=O)OC)N(C(=O)c2cc(C)oc2C)C3=N1 (stereo partly specified)	none (no result: PfHsp40 yeast, CCHF vOTU inh, PrP UTR inh, PrPC surface inh)
COc1ccc(C(=O)/C(C#N)=N/Nc2ccc([N+](=O)[O-])cc2)cc1	none (no result: RN4220 kill, Sa ugtP lethal)
Cc1c(NC(=S)NN=C/C=C/c2ccc([N+](=O)[O-])cc2)c(=O)n(-c2ccccc2)n1C	Sa ugtP lethal 88 (no result: PfHsp40 yeast, CCHF vOTU inh, PrP UTR inh, PrPC surface inh)
CCN(CC)c1ccc(N2C(=O)CSC2=S)cc1	Sa ugtP lethal 33
C=CCOC(Cn1ccnc1)c1ccc(Cl)cc1Cl (stereo unspecified)	PfHsp40 yeast 326
Cn1nc(C(F)(F)F)c(C=NOC(=O)c2ccccc2Cl)c1SCc1ccccc1Cl	none (no result: PfHsp40 yeast, CCHF vOTU inh, PrP UTR inh, PrPC surface inh)
O=c1cc(CO)oc(C(Nc2ccccn2)c2ccc(C(F)(F)F)cc2)c1O (stereo unspecified)	PfHsp40 yeast 128
CCCCC(CCCC)=NN=Cc1c(O)n(CC)c2cc(C3=NNC(=O)CC3)ccc12	none (no result: PfHsp40 yeast, CCHF vOTU inh, PrP UTR inh, PrPC surface inh)
CC=CC=CC(=O)Nc1cccc(C2=NOC3(C2)CC(C(N)=O)N(C(=O)CCCCC)C3)c1 (stereo unspecified)	none (no result: PfHsp40 yeast, CCHF vOTU inh, PrP UTR inh, PrPC surface inh)
CC(=O)Nc1cccc(NC(C)=O)n1	none
c1ccc(Nc2nc(NCC3CCCO3)c3ccccc3n2)cc1 (stereo unspecified)	none
Cc1cc(C)n(CCC(=O)NN=Cc2ccc(Cl)c([N+](=O)[O-])c2)n1	none (no result: PfHsp40 yeast, CCHF vOTU inh, PrP UTR inh, PrPC surface inh)
COc1cc(C)ccc1OCC(=O)OCC(=O)c1[nH]c(C)c(C(C)=O)c1C	none
COc1ccc(NC(=O)CN2CCN(CC(=O)Nc3ccc(F)cc3F)CC2)cc1	PfHsp40 yeast 44
CN1CC2C3C(=O)N(Cc4ccccc4)C(=O)C3[C@](Cc3ccccc3)(C1=O)N2C(=O)c1ccc(F)cc1 (stereo partly specified)	none (no result: PfHsp40 yeast, CCHF vOTU inh, PrP UTR inh, PrPC surface inh)
CCOC(=O)C1=C(CC)Nc2ccccc2N=C1NC(=O)Nc1ccc(Cl)c(Cl)c1	RN4220 kill 101, Sa ugtP lethal 100
COc1ccc(Cl)cc1C(=O)NN=C1CCCC1	PfHsp40 yeast 82
Cn1c2ccccc2c(=O)c2ccc(C#CC3(N)CCCCC3)cc21	none
CCCCCCCCC[n+]1cccc2c3ccccc3ccc21	RN4220 kill 100, Sa ugtP lethal 100 (no result: CCHF vOTU inh, PrPC surface inh)
C/C(N)=C(/C#N)C(=O)CSc1nc2ccccc2c(=O)n1Cc1ccc(F)cc1	none (no result: PrP UTR inh)
CCn1cc(/C=N\NC(=O)c2ccc3c(c2)c(C)c(C)n3Cc2ccccc2)c(C)n1	PfHsp40 yeast 72 (no result: RN4220 kill, Sa ugtP lethal)
COc1ccc(C(=O)C(C#N)=NNc2cccc([N+](=O)[O-])c2)cc1	RN4220 kill 86, Sa ugtP lethal 87 (no result: PfHsp40 yeast, CCHF vOTU inh, PrP UTR inh, PrPC surface inh)
O=S(=O)(CCSc1ccccn1)c1nc2ccccc2s1	PfHsp40 yeast 59
Cc1cc2ccccc2n1CCNC(=O)c1ccccc1	none
CCCCC(=O)O[C@]1(C(=O)CO)CCC2C3CCC4=CC(=O)CC[C@]4(C)C3C(O)C[C@@]21C (stereo partly specified)	none (no result: PfHsp40 yeast, CCHF vOTU inh, PrP UTR inh, PrPC surface inh)
Cc1cc(OCCCCN2C(=O)NC(C)(C)C2=O)ccc1[N+](=O)[O-]	none
CN(C)C=Nc1ncc(C(=O)c2ccc(Cl)cc2)s1	none (no result: PfHsp40 yeast, CCHF vOTU inh, PrP UTR inh, PrPC surface inh)
Nc1ccc2ccccc2c1N=Nc1ccccc1	Sa ugtP lethal 95
CCCNC1CCc2nc(N)sc2C1 (stereo unspecified)	none (no result: PfHsp40 yeast, CCHF vOTU inh, PrP UTR inh, PrPC surface inh)
O=C(CSc1nnc(-c2ccccc2)c(-c2ccccc2)n1)Nc1ccc(Br)cn1	Sa ugtP lethal 88
CCN(CC(=O)Nc1ccccc1C(F)(F)F)C(=O)c1cc(-c2cccs2)nn1-c1ccccc1	none
O=C1C=C(c2ccc(-c3ccccc3)cc2)CC(c2ccc(Cl)cc2)C1 (stereo unspecified)	none (no result: PfHsp40 yeast, CCHF vOTU inh, PrP UTR inh, PrPC surface inh)
COc1ccc(-c2nnc(SCC(=O)c3ccc(C)o3)o2)cc1	none
CCC1=C(OC(=O)N(CC)CC)N2C(=O)OC(=NCC(=O)OC)[C@]2(Cc2ccccc2)C2C1=CCC1C(=O)N(C)C(=O)C12 (stereo partly specified)	none (no result: PfHsp40 yeast, CCHF vOTU inh, PrP UTR inh, PrPC surface inh)
CC(C)Oc1ccc(C(CC(=O)NCCCN(C)C)c2ccc(F)cc2)cc1 (stereo unspecified)	none
O=S(=O)(CCSc1nc2ccccc2o1)c1nc2ccccc2s1	none
CCCCC(CC)c1nnc(NC(=O)c2cccs2)s1 (stereo unspecified)	PfHsp40 yeast 264
O=C(O)CC1c2cc(C(F)(F)F)ccc2S(=O)(=O)N1C1CCCC1 (stereo unspecified)	none (no result: PfHsp40 yeast, CCHF vOTU inh, PrP UTR inh, PrPC surface inh)
COc1ccc(-c2nnc(SCc3cc(C)cc(C)c3)o2)cc1	Sa ugtP lethal 94
CCc1ccc(-c2cn(C3CCCCC3)c(=S)[nH]2)cc1	PfHsp40 yeast 91
CCC(=O)NC(c1cc(Cl)c2cccnc2c1O)C(C)C (stereo unspecified)	PfHsp40 yeast 247
CNc1ncc(C(=O)c2ccccc2)s1	none
CCNc1ccc(Br)cc(C(=O)/C=C/c2ccc3c(c2)OCO3)c1=O	PfHsp40 yeast 37
COc1ccc(C(NC(C)=O)c2cc(Cl)c3cccnc3c2O)cc1 (stereo unspecified)	PrPC surface inh 28
O=C1C2CCCCC2C(=O)N1CCCCN1CCN(c2nsc3ccccc23)CC1 (stereo unspecified)	none (no result: PfHsp40 yeast, CCHF vOTU inh, PrP UTR inh, PrPC surface inh)
COC(=O)c1ccc(Oc2ccc(C(C)(C)C)cc2)c([N+](=O)[O-])c1	Sa ugtP lethal 95
Oc1ccccc1-c1nnc(SCCN2CCOCC2)n1Cc1ccccc1	PfHsp40 yeast 249
COc1cc(OC)c(NC(=S)Nc2cc(Cl)cc(Cl)c2)cc1Cl	RN4220 kill 99, Sa ugtP lethal 93
CCOCc1c(C(=O)Nc2cc(OCC)c(N3CCOCC3)cc2OCC)oc2ccccc12	none
CS(=O)(=O)c1ccc(C(=O)NNC(=O)c2cc(-c3ccccc3)n[nH]2)cc1	none (no result: RN4220 kill, Sa ugtP lethal)
Cc1ccc(NC(=O)N2CCc3ccccc32)cc1	none

Screening data as filed in PubChem.
